Reference: the supplement of paper PMC6555819

Assays:
Assay in all cases: PBM binding z-score (relative to random genomic background probes); higher = stronger binding; sequences stand for … in GC…GCGATTGACAGCGTAGAATGAAGG
[1] = test system: FXR:RXRa (NR concentration 270 nM, RXRa partner concentration 90 nM)
Method in brief: (§1)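 Each nuclear receptor dimer, without ligand, was incubated for 1 h on custom Agilent 4×180K protein-binding microarrays. Binding was detected with antibodies against each partner (one per run), and scanned fluorescence was regression-normalized. The binding z-scores are referenced to random human genomic background probes.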

[2] = test system: LXRa:RXRa (NR concentration 270 nM, RXRa partner concentration 90 nM)
Method in brief: as §1

[3] = test system: LXRa homodimer (NR concentration 270 nM)
Method in brief: as §1

[4] = test system: LXRb:RXRa (NR concentration 270 nM, RXRa partner concentration 90 nM)
Method in brief: as §1

[5] = test system: PPARa:RXRa (NR concentration 270 nM, RXRa partner concentration 90 nM)
Method in brief: as §1

[6] = test system: PPARg:RXRa (NR concentration 180 nM, RXRa partner concentration 90 nM)
Method in brief: as §1

[7] = test system: PPARg:RXRa 270nM:90nM, anti-RXR (NR concentration 270 nM, RXRa partner concentration 90 nM)
Method in brief: as §1

[8] = test system: PPARg:RXRa 30nM:10nM, anti-RXR (NR concentration 30 nM, RXRa partner concentration 10 nM)
Method in brief: as §1

[9] = test system: PPARg:RXRa 90nM:30nM, anti-RXR (NR concentration 90 nM, RXRa partner concentration 30 nM)
Method in brief: as §1

[10] = test system: PPARg:RXRa DBDmut IVT, anti-RXR (DBD mutation: RXRa K156A/R161A, NR concentration 270 nM, RXRa partner concentration 90 nM)
Method in brief: as §1

[11] = test system: PPARg:RXRa IVT, anti-PPARg (NR concentration 270 nM, RXRa partner concentration 90 nM)
Method in brief: as §1

[12] = test system: PPARg homodimer (NR concentration 180 nM)
Method in brief: as §1

[13] = test system: PXR:RXRa (NR concentration 270 nM, RXRa partner concentration 90 nM)
Method in brief: as §1

[14] = test system: PXR homodimer (NR concentration 270 nM)
Method in brief: as §1

[15] = test system: RARa:RXR (NR concentration 270 nM, RXRa partner concentration 90 nM)
Method in brief: as §1

[16] = test system: RARa homodimer (NR concentration 270 nM)
Method in brief: as §1

[17] = test system: RARb:RXRa (NR concentration 270 nM, RXRa partner concentration 90 nM)
Method in brief: as §1

Row | Sequence | PBM binding z-score [1] | PBM binding z-score [2] | PBM binding z-score [3] | PBM binding z-score [4] | PBM binding z-score [5] | PBM binding z-score [6] | PBM binding z-score [7] | PBM binding z-score [8] | PBM binding z-score [9] | PBM binding z-score [10] | PBM binding z-score [11] | PBM binding z-score [12] | PBM binding z-score [13] | PBM binding z-score [14] | PBM binding z-score [15] | PBM binding z-score [16] | PBM binding z-score [17]
1 | CCGAGTAGATTACGAGGGGGCATTCAGTGCGAAT | 0.841 | 2.24 | 0.791 | 3.36 | 1.75 | 0.167 | 0.849 | 0.0804 | 0.742 | 0.434 | 0.871 | 0.638 | 2.73 | 3.64 | 1.79 | -0.0773 | 0.973
2 | TCGAGTAGGTTACGGGGGCATTAAGGGATGAAGA | 2.01 | 2.81 | 0.404 | 4.64 | 4.16 | 6.03 | 5.7 | 3.23 | 5.14 | 4.98 | 6.1 | 1.98 | 2.76 | 1.24 | 2.79 | 0.727 | 2.59
3 | CTATGTAGTTTAAGGGGGTCATTCAGTTTGAAAG | 4.48 | 4.76 | 3.99 | 6.25 | 5.3 | 4.03 | 5.19 | 2.68 | 4.56 | 3.79 | 4.99 | 4.75 | 5.93 | 13.2 | 5.64 | 2.73 | 3.68
4 | CTATGTAGGTTAAGGGGGTCCTTCAGTTTGAAAG | 1.09 | 1.76 | 0.414 | 3.75 | 4.29 | 6.59 | 6.57 | 4.47 | 6.41 | 7.26 | 6.7 | 1.58 | 2.33 | 1.68 | 1.92 | 0.652 | 1.67
5 | CTATGTAGATTAAGGGGGTCATTCAGTTTGAAAG | 4.51 | 4.72 | 3.33 | 6.12 | 5.52 | 4.29 | 5.06 | 2.72 | 4.53 | 3.6 | 4.97 | 4.49 | 5.56 | 10.4 | 5.56 | 3.01 | 3.42
6 | TCGAGTAGGTTACGGTGGCATTCAGGGATGAAGA | 0.0909 | 0.257 | -0.578 | 0.0794 | 1.81 | 1.73 | 2.29 | 1.44 | 1.9 | 3.28 | 3.56 | 0.177 | -0.0566 | -0.975 | 0.611 | -0.958 | 0.864
7 | CCGAGTAGGTTACGAGGGGGCATTTAGTGCGAAT | 2.43 | 7.16 | 1.74 | 6.59 | 3.54 | 1.87 | 3.44 | 1.22 | 2.89 | 4.67 | 4.43 | 1.41 | 4.52 | 2.55 | 3.03 | 0.176 | 2.09
8 | CCGAGTAGGTTACGAGGGGGCAATCAGTGCGAAT | 2.55 | 6.66 | 0.917 | 6.01 | 3.34 | 2.49 | 3.24 | 0.613 | 2.21 | 4.92 | 4.42 | 2.06 | 4.26 | 2.9 | 2.87 | 0.639 | 2.16
9 | CTATGTAGGTTAAGGGGGTCACTCAGTTTGAAAG | 4.57 | 4.36 | 1.65 | 5.87 | 5.91 | 8.64 | 7.98 | 6.23 | 8.19 | 7.55 | 7.88 | 6 | 5.64 | 10.5 | 5.73 | 3.18 | 3.61
10 | CTATGCAGGTTAAGGGGGTCATTCAGTTTGAAAG | 5.02 | 5.01 | 3 | 6.31 | 5.63 | 5.77 | 6.3 | 3.13 | 5.29 | 4.72 | 5.58 | 2.68 | 5.97 | 12.4 | 5.93 | 1.66 | 3.52
11 | TCGGGTAGGTTACGGGGGCATTCAGGGATGAAGA | 3.9 | 4.06 | 2.17 | 5.75 | 4.69 | 5.73 | 5.54 | 3.74 | 4.7 | 4.27 | 6.24 | 3.68 | 4.2 | 3.72 | 4.12 | 1.88 | 3.35
12 | TCGAGTAGGGTACGGGGGCATTCAGGGATGAAGA | 2.34 | 2.37 | 0.643 | 4.6 | 3.09 | 4.1 | 4.09 | 3.19 | 3.84 | 4.21 | 5.82 | 1.54 | 3.3 | 1.96 | 2.86 | 0.475 | 2.37
13 | CTATGTAGGTTAAGGGGGTCATTCACTTTGAAAG | 5.19 | 5.06 | 2.92 | 6.16 | 5.91 | 8.46 | 8.03 | 5.89 | 8.28 | 7.7 | 7.41 | 3.47 | 5.59 | 4.83 | 5.77 | 1.84 | 3.4
14 | CTAAGTAGGTTAAGGGGGTCATTCAGTTTGAAAG | 5.01 | 4.96 | 3.1 | 6.08 | 6.01 | 8.37 | 7.83 | 6.33 | 8.16 | 7.83 | 7.65 | 3.59 | 5.74 | 11.4 | 5.63 | 1.86 | 3.43
15 | CCGAGTAGCTTACGAGGGGGCATTCAGTGCGAAT | 0.729 | 1.73 | 0.701 | 3.62 | 1.77 | -0.443 | 0.5 | -0.877 | -0.359 | 0.648 | 0.528 | 0.745 | 2.64 | 5.04 | 1.67 | -0.103 | 0.8
16 | TCGAGTAGGTTACGGGGGCATGCAGGGATGAAGA | 2.17 | 2.53 | 0.37 | 4.94 | 4.27 | 6.15 | 5.69 | 3.6 | 4.99 | 5.07 | 5.87 | 1.59 | 2.75 | 0.876 | 2.91 | 0.522 | 2.5
17 | CCGAGTAGGTTACCAGGGGGCATTCAGTGCGAAT | 2.76 | 7.81 | 3.59 | 6.85 | 3.43 | 2.1 | 3.31 | 0.696 | 2.27 | 3.65 | 4.24 | 1.99 | 4.73 | 5.81 | 2.91 | 0.502 | 2.33
18 | TCGAGTAGGTTACGGGGGCATTCAAGGATGAAGA | 2.72 | 3.01 | 0.487 | 4.72 | 4.27 | 6.08 | 5.8 | 3.65 | 4.94 | 4.93 | 6 | 1.38 | 3.1 | 1.06 | 3.21 | 0.0228 | 2.59
19 | TCGAGTAGGTTACGGGGGCTTTCAGGGATGAAGA | 1.64 | 2.06 | 0.118 | 4.46 | 3.23 | 3.47 | 3.94 | 2.05 | 3.12 | 4.35 | 4.61 | 0.803 | 1.87 | 0.25 | 1.99 | -0.0109 | 1.69
20 | CCGAGTAGGTTACGAGGGGGCGTTCAGTGCGAAT | 1.13 | 6.33 | 0.912 | 5.52 | 3.11 | 2 | 3.17 | 0.694 | 2.26 | 5 | 4.63 | 1.55 | 4.3 | 3.24 | 2.59 | 0.353 | 1.72
21 | CCGAGTAGGTTACGAGGGGGCATGCAGTGCGAAT | 1.91 | 6.78 | 0.861 | 5.49 | 3.35 | 2.46 | 3.3 | 0.783 | 2.32 | 4.44 | 4.36 | 2.26 | 4.24 | 2.63 | 2.98 | 0.865 | 2.26
22 | TCGAGTAGGTTACGGGGGCATACAGGGATGAAGA | 2.72 | 2.52 | 0.664 | 4.86 | 4.48 | 6.1 | 5.69 | 3.56 | 5.05 | 5.24 | 5.71 | 3.33 | 2.97 | 1.54 | 3.27 | 0.305 | 2.65
23 | CTATGTAGGTTAAGGGTGTCATTCAGTTTGAAAG | 0.954 | 1.2 | 0.0163 | 1.33 | 4.61 | 8.17 | 7.44 | 6.35 | 8.04 | 7.72 | 7.59 | 1.32 | 1.38 | 0.641 | 1.5 | 0.262 | 1.56
24 | CTATGTAGGTTCAGGGGGTCATTCAGTTTGAAAG | 5.43 | 5.56 | 4.57 | 6.31 | 5.86 | 5.72 | 6.22 | 3.18 | 5.1 | 3.32 | 4.65 | 3.3 | 6.29 | 10.6 | 6.89 | 2.03 | 3.59
25 | CCGAGTAGGTTACGATGGGGCATTCAGTGCGAAT | 0.181 | 6.63 | -0.148 | 3.71 | 1.42 | 0.775 | 1.01 | -0.257 | 0.557 | 4.25 | 3.03 | -0.0463 | 0.69 | 0.101 | 0.251 | -0.659 | 1.03
26 | CCGAGTAGGTGACGAGGGGGCATTCAGTGCGAAT | 1.24 | 3.03 | 0.595 | 4.26 | 3.3 | 2.94 | 3.3 | 0.701 | 2.23 | 5.58 | 5.86 | 1.39 | 4.21 | 5.4 | 2.76 | 0.823 | 1.75
27 | CCGAGTAGGGTACGAGGGGGCATTCAGTGCGAAT | 1.83 | 4.84 | 0.674 | 4.44 | 2.53 | 0.709 | 1.58 | 0.0374 | 1.17 | 2.87 | 3.56 | 0.861 | 3.15 | 3.37 | 1.71 | -0.0964 | 1.36
